Sfp PPTase inh: blocks B. subtilis Sfp PPTase activity; Biochemical Sfp PPTase activity, qHTS; Q9F4F7; Potency, µM, for the others: largest response in the series, negative = inhibition, hits mostly inhibitors; hit rate 3.5% among 310,000;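 note: the enzyme is Sfp with the accession as filed and its product quenches rhodamine fluorescence; 0% = enzyme reaction without inhibitor and -100% = no enzyme wells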
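Compounds were incubated with enzyme (final 15 nM) for 15 min at room temperature before substrate addition started the reaction. Fluorescence at 525 nm excitation, 598 nm emission was recorded immediately and after 30 minutes.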
GLS inhibitor: blocks human kidney-isoform glutaminase activity | Potency, µM (titrated, usually from 45.5 µM), inactives show at the top dose activity change, negative = inhibition, most hits filed as inhibitors | hit rate 0.21% among 410,000 | AID 624170 | GLS enzymatic activity, qHTS titration | O94925
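Human kidney-isoform GLS in 45 mM KH2PO4 pH 8.2, 0.02% Tween-20, with compound, started with 1mM L-Glutamine (added stock). Glutamate oxidase/HRP/Amplex red coupled fluorescence read at start and after 30 min at RT.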
TrxR1 substrate: is turned over as a substrate by rat TrxR1. O89049. purified TrxR1 substrate turnover, NADPH consumption readout. Potency, µM (top dose mostly 114 µM), for inactives: top-dose activity change, negative = substrate turnover. hit rate 0.01% among 390,000. AID 588456; note: nearly all actives have a fitted effect of over 50% in size
Target sequence (O89049 whole entry, looked up): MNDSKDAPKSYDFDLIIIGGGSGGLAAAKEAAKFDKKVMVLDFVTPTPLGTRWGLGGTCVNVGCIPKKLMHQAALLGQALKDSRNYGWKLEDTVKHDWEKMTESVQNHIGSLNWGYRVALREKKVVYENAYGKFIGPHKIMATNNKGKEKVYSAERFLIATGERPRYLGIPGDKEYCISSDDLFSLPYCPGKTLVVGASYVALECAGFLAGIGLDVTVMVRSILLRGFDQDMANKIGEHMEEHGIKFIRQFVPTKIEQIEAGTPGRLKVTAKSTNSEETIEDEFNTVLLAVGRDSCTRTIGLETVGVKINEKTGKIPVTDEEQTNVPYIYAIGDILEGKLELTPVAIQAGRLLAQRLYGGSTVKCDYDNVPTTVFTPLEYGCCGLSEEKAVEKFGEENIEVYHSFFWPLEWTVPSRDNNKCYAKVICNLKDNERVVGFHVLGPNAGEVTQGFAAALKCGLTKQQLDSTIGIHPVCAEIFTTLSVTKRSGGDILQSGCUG
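Rat TrxR1, dispensed at 90 nM, was prereduced with 400 uM NADPH (final) for 5 min at ~22 deg C, then incubated with compound 15 min before 400 uM selenite. A first-read NADPH fluorescence drop versus no-compound background flagged substrates.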
KAT2A inh: inhibitors of human GCN5L2 histone acetyltransferase. AID 504327. Potency, µM (titrated, usually from 58.9 µM), for the others: at the highest dose activity change, negative = inhibition, actives largely listed as inhibitors. hit rate 0.21% among 390,000. GCN5L2 HAT assay, ThioGlo1 CoA-SH fluorescence. Q92830
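GCN5L2 (20 nM) in 50mM HEPES pH 7.5, 0.1mM EDTA, 0.01% Tween-20 preincubated 15 min with compounds at room temperature. Reaction started with H3(1-25) 75uM, acetyl-CoA 70uM, ThioGlo1 50uM; CoA-thiol fluorescence (Ex340/Em540) read at 0 and 20 min.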
TrxR1 inh: rat TrxR1 inhibition. O89049. hit rate 1% among 390,000. recombinant rTrxR1, NADPH fluorescence consumption, selenite substrate. Potency, µM (titrated, usually from 114 µM), for inactives: at the highest dose activity change, negative = inhibition, actives largely listed as inhibitors; note: nearly all actives have a fitted effect of over 65% in size
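Rat TrxR1 (90 nM in the dispensed reagent) was pre-reduced with 400 uM NADPH for 5 min at room temperature, then incubated with compound for 15 min. After 400 uM selenite was added, NADPH fluorescence (Ex 340/Em 450 nm) was followed for 8 min.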
VDR inh: vitamin D3 receptor (human) inhibition; P11473; VDR-SRC2-3 peptide fluorescence polarization, 2 h; Potency, µM, without a hit: max response, negative = inhibition, actives largely listed as inhibitors; hit rate 0.93% among 400,000
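Fluorescence polarization assay of small-molecule disruption of VDR binding to coregulator peptide SRC2-3. Compounds and controls pin-transferred, then read after 2 h incubation at ambient room temperature.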
* marks the source's active call; other numbers are inactive results; u = inconclusive; x = not tested or not shown; ! = not confirmed by another sample; [ ] = dose if it differs, or a comment. This is a sample that favours compounds with a hit; in the whole collection about 3.8% have one here. Calls come from the whole dose curve; as a rule, active = well fitted curve in the direction sought with a large enough effect; inconclusive = small, poorly fitted or top-dose-only effect, or another doubt; inactive = no such curve, though single readings can be large; an effect the other way counts as inactive or inconclusive. Unless noted, % is set by controls: 0 for no effect and ±100 for the full control effect; potency is the fitted concentration of half-maximal effect.

SMILES	Sfp PPTase inh	GLS inhibitor	TrxR1 substrate	KAT2A inh	TrxR1 inh	VDR inh
CCC(=O)N1CCc2cc(CNC(=O)Nc3cc(C)ccc3C)ccc21	x	5%	2%[57.1 µM]	-12%	27%[57.1 µM]	19%
CC(OC(=O)c1cc2sccc2n1C)C(=O)NC(C)(C)C (configuration not stated)	-4%	0%	-8%	-2%	-9%	4%
COC(=O)c1ccc(Cl)cc1NC(=O)/C=C/c1ccc(C)o1	25µM*	1%	10%[57.1 µM]	1%	-11%[57.1 µM]	-17%
Cc1cccnc1NC(=O)COc1ccc2c(c1)CCC2	x	-1%	-1%	-1%	16%	19%
CCc1nn(-c2ccccc2)c(=S)c2ccccc12	4%	-9%	-12%	0%	1%	12%
CC1CCC(C(C)C)C(OCC[N+](C)(C)C)C1 (configuration not stated)	-1%	12%	-3%	-7%	10%	3%
Cc1cc(C)n2c(SCC(=O)NC3CCCCC3C)nnc2n1 (configuration not stated)	26%	-2%	5%[57.1 µM]	3%	15%[57.1 µM]	4%
O=C(O)CSc1sc(=S)sc1SCC(=O)O	79µM*	1%	-7%	-5%	-13%	6%
Cc1ccc(N2C(=O)C3C4C=CC(CNC(=S)Nc5cccc(Cl)c5)(O4)C3C2=O)cc1 (configuration not stated)	35µM*	0%	-14%	-11%	7.9µM*	u
CN=C1C=CC(=C(c2ccc(N(C)C)cc2)c2ccc(N(C)C)cc2)C=C1	45µM*	-8%	x	-23%	x	40µM*
CN1CCN(c2ncc3nc(CCc4ccccc4)c(=O)n(CCc4ccccc4)c3n2)CC1	-6%	x	x	-23%	x	3%
O=C(CCCN1C(=O)/C(=C\c2ccco2)SC1=S)Nc1ccc(O)cc1C(=O)O	50µM*	u	-15%	10µM*	50µM*	u
CCNc1ncc2nc(-c3cccs3)c(=O)n(CCc3ccccc3)c2n1	2%	x	x	-8%	x	0%
O=C(C1=C(O)C(=O)N(c2nccs2)C1c1ccccc1)c1cc2ccccc2o1 (configuration not stated)	5µM*	u	-2%	-15%	u	-9%
CN(CCO)c1nc(N)c2c(N)nc3c(c2c1C#N)CC(=O)N3C1CCCC1	50µM*	x	x	-15%	x	x
CC(=O)c1ccc(N2C(=O)C3C(C2=O)C(C(=O)c2ccc(Cl)cc2)N2CCCC32)cc1 (configuration not stated)	22µM*	-7%	-9%	-17%	u	-17%
Cc1nn(-c2ccccc2)c2c1C(=O)N(c1ccccc1)C(=O)C(C)(C)C2	5%	2%	-8%[57.1 µM]	-3%	5%[57.1 µM]	-5%
COc1cc(N=c2ssnc2Cl)c(OC)cc1Cl	10µM*	16µM*!	-13%[57.1 µM]	11µM*	u	16µM*
O=C(COc1ccc(Br)cc1Br)NC(=S)N1CCCc2ccccc21	56µM*	0%	11%	-2%	21%	16%
CC(C)(C)CN1C(=O)C(=O)NC[C@H]1Cc1ccc(O)cc1	14%	15%	-3%	-11%	9%	u
CCOCC(=O)Nc1nc2ccccc2s1	50µM*	-2%	11%[57.1 µM]	-1%	-25%[57.1 µM]	23%
CCn1c(CNc2nc(-c3ccccc3)cs2)nnc1SCC(=O)NCc1ccco1	56µM*	2%	-3%	-9%	u	u
CCCCC1Cc2[nH]c(=S)[nH]c(=O)c2C(c2ccc(C(C)C)cc2)O1 (configuration not stated)	x	0%	x	x	x	x
CCOc1cc(/C=C2/C(=N)N3C(=NC2=O)SN=C3S(=O)(=O)CC)ccc1OC(=O)c1ccco1	11%	-5%	-8%	u	-17%	89µM*
O=C(CCS(=O)(=O)c1cccc2nonc12)Nc1c(F)cccc1F	x	-2%	10%[2.29 µM]	-7%	32µM*	-29%
SMILES	Sfp PPTase inh	GLS inhibitor	TrxR1 substrate	KAT2A inh	TrxR1 inh	VDR inh
COC(=O)[C@@]1(C)[C@H]2C(=O)N(C)C(=O)[C@H]2[C@H]2CN(C)C(=NC3CCCCC3)N21	x	-1%	-1%	-12%	10%	-9%
O=C(CN1C(=O)CCC1=O)Nc1ccc(Cc2ccc(NC(=O)CN3C(=O)CCC3=O)cc2)cc1	4%	0%	0%	1%	9%	-14%
COc1ccc(S(=O)(=O)N2CCN(CC(=O)c3c(N)n(C)c(=O)n(C)c3=O)CC2)cc1OC	x	-1%	x	x	x	x
O=C(CCSCc1ccccc1)Nc1ccc2c(c1)OCCO2	6%	-3%	-6%	0%	17%	-11%
CN(C)c1ccc(C(CN)c2c[nH]c3ccccc23)cc1 (configuration not stated)	50µM*	17%	-2%	-10%	17%	-9%
N#CCCn1c(=O)c(-c2cccc(C#N)c2)nc2cnc(Oc3cccc(Cl)c3)nc21	10%	x	x	-11%	x	-3%
Cc1ccc2nc(-c3ccccc3C)oc(=O)c2c1	-6%	-2%	4%	-8%	10%	-4%
Cc1ccc(S(=O)(=O)N2CCOCC2)cc1NC(=O)COC(=O)c1cc(=O)[nH]c2ccccc12	15%	-4%	7%	-16%	25%	-9%
O=C(c1csnn1)N1CCC[C@@]2(CCN(c3ccncc3)C2)C1	-3%	x	x	-7%	x	71µM*
O=C(CSc1nnc(-c2cnccn2)n1Cc1ccco1)c1ccccc1	-12%	x	-1%	3%	56µM*	-16%
O=C(Nc1ccccc1)N1CCc2ccccc2C1	2%	-12%	12%[57.1 µM]	4%	6%	5%
COc1ccc(/C=C/C(=O)c2ccc3c(c2)OCCO3)cc1[N+](=O)[O-]	u	-1%	-12%	-25%	-14%	-27%
CCOc1cccc(=O)c2c(C)n(Cc3ccco3)c(C)c12	40µM*	x	0%	-21%	-12%	-1%
Cc1c(C(=O)Nc2nc3ccccc3[nH]2)oc2ccc(Br)cc12	14µM*	0%	1%	-3%	8%	3%
CC(=O)N(C)C1=C(O)c2ccccc2C(=O)C1=O	2%	5%	-11%	2%	-20%	u
